# From PubChem BioAssay (NCI)
# The panel holds about 79,000 compounds, 15% with a hit somewhere; the sample as a whole holds those more often. Values without a mark were called inactive. Calls of active or inactive are those of the source. Rule as the data show it: active = growth inhibition above about 70%; inactive = the rest.
# Tests used:
# [1] = NCI Yeast Anticancer Drug Screen. Data for the rad52 strain (AID 147);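 also: 0% = growth of vehicle-treated control cultures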; conditions: S. cerevisiae rad52 mutant growth inhibition, stronger effect = higher value
# Outline: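 Inhibition of yeast growth, referenced to vehicle controls, was the measured output for a strain with defective DNA damage repair.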
# [2] = NCI Yeast Anticancer Drug Screen. Data for the wt1 strain (AID 149);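 also: 0% = growth of vehicle-treated wt1 cultures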; conditions: S. cerevisiae wt1 strain (SPY 50644) growth inhibition, stronger effect = higher value
# Outline: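 The wt1 strain was treated with compounds, and growth was compared with vehicle-treated cultures to give inhibition.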
# [3] = NCI Yeast Anticancer Drug Screen. Data for the rad50EPP+ strain (AID 151);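 also: 0% = growth of vehicle-treated control cultures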; conditions: S. cerevisiae rad50 mutant strain, stronger effect = higher value
# Outline: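 Genetically defined yeast (rad50EPP+, DNA damage repair alteration) is grown with compound, and inhibition of growth is expressed relative to vehicle-treated controls.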
# [4] = NCI Yeast Anticancer Drug Screen. Data for the mgt1 strain (AID 153); conditions: S. cerevisiae mgt1 mutant growth inhibition, stronger effect = higher value
# Outline: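 In the mgt1 strain, test compounds were added and growth inhibition was determined relative to vehicle-treated controls.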
# [5] = NCI Yeast Anticancer Drug Screen. Data for the rad50 strain (AID 155);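 also: 0% = growth of vehicle-only cultures of the same strain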; conditions: S. cerevisiae rad50 strain growth inhibition, stronger effect = higher value
# Outline: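 Cells are treated with compound, grown, and their growth is then scored against vehicle-only cultures of the same repair-deficient yeast strain.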
# [6] = NCI Yeast Anticancer Drug Screen. Data for the mec2-1 strain (AID 157); conditions: S. cerevisiae mec2-1 strain, stronger effect = higher value
# Outline: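 Each compound was tested on mec2-1 yeast, a strain altered in DNA damage repair or cell cycle control. Growth inhibition is reported relative to vehicle.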
# [7] = NCI Yeast Anticancer Drug Screen. Data for the rad14 strain (AID 159);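 also: 0% = growth of vehicle-treated control cultures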; conditions: S. cerevisiae rad14 strain growth inhibition, stronger effect = higher value
# Outline: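 Readout: yeast growth inhibition, referenced to vehicle-only cultures. Strain bears a defined alteration in DNA damage repair.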
# [8] = NCI Yeast Anticancer Drug Screen. Data for the sgs1 mgt1 strain (AID 161);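 also: 0% = growth of cultures given vehicle only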; conditions: S. cerevisiae sgs1 mgt1 strain, stronger effect = higher value
# Outline: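 Test agents were incubated with a DNA-repair-mutant yeast strain. Growth was then read and compared against vehicle-treated controls.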
# [9] = NCI Yeast Anticancer Drug Screen. Data for the CLN2oe strain (AID 163);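 also: 0% = growth of vehicle-only control cultures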; conditions: S. cerevisiae CLN2oe strain, stronger effect = higher value
# Outline: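 First, the altered yeast strain was treated with each compound; second, its growth was measured; finally, inhibition was derived by comparison with vehicle controls.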
# [10] = NCI Yeast Anticancer Drug Screen. Data for the cln2 rad14 strain (AID 165);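 also: 0% = growth equal to vehicle treated cultures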; conditions: S. cerevisiae cln2 rad14 strain, stronger effect = higher value
# Outline: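 Test compounds were added to cln2 rad14 yeast cultures; inhibition of growth was then determined by comparison with vehicle treatment.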
# [11] = NCI Yeast Anticancer Drug Screen. Data for the bub3 strain (AID 167); conditions: S. cerevisiae bub3 mutant strain, stronger effect = higher value
# Outline: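 Part of a panel of yeast mutants defective in DNA damage repair or cell cycle regulation. Each strain is grown with compound, and inhibition is calculated relative to solvent-treated cultures.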
# [12] = NCI Yeast Anticancer Drug Screen. Data for the wt2 strain (AID 169);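 also: 0% = growth of vehicle-treated yeast cultures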; conditions: S. cerevisiae wt2 strain growth inhibition, stronger effect = higher value
# Outline: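 The panel's yeast strains carry defined changes in DNA repair or cell cycle genes. Each strain is grown with compound, and growth loss is scored relative to vehicle.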
# [13] = NCI Yeast Anticancer Drug Screen. Data for the mlh1 strain (AID 171);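 also: 0% = growth of vehicle-treated control cultures of the same strain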; conditions: S. cerevisiae mlh1 strain growth inhibition, stronger effect = higher value
# Outline: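 Inhibition values reflect reduced yeast growth in the presence of compound, referenced to vehicle controls, using a strain chosen for its alteration in DNA repair or cell cycle control.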
# [14] = NCI Yeast Anticancer Drug Screen. Data for the sgs1 strain (AID 173);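 also: 0% = growth of vehicle-only control cultures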; conditions: S. cerevisiae sgs1 mutant, stronger effect = higher value
# Outline: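 Vehicle-treated cultures served as reference for growth inhibition of a yeast strain altered in DNA damage repair or cell cycle control after compound exposure.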
# [15] = NCI Yeast Anticancer Drug Screen. Data for the mlh1 rad18 strain (AID 175); conditions: S. cerevisiae mlh1 rad18 strain growth inhibition, stronger effect = higher value
# Outline: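 Inhibition values reflect reduced growth of mutant yeast versus vehicle-treated controls following compound exposure; the mutations affect DNA damage repair.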
# [16] = NCI Yeast Anticancer Drug Screen. Data for the rad18 strain (AID 177); conditions: S. cerevisiae rad18 mutant growth inhibition, stronger effect = higher value
# Outline: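 Steps: expose repair-mutant yeast to compound; measure growth; express as inhibition relative to vehicle control.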
# [17] = at 5.0 µM (retest, dose inferred, filed as 0.5)
# [18] = at 50.0 µM (retest, dose inferred, filed as 5.0)
smiles,measurement,setting,value
CCOC(=O)[C@H]1Nc2ccccc2C2c3ccccc3CC21 (stereo partly drawn),growth inhibition,[1]; at 1.2 µM,-39%
same,growth inhibition,[1]; at 3.7 µM,-44%
same,growth inhibition,[1]; at 11.0 µM,-10%
same,growth inhibition,[1]; at 33.0 µM,55%
same,growth inhibition,[1]; at 100.0 µM,76% (active)
same,growth inhibition,[2]; at 1.2 µM,-9%
same,growth inhibition,[2]; at 3.7 µM,-2%
same,growth inhibition,[2]; at 11.0 µM,0%
same,growth inhibition,[2]; at 33.0 µM,26%
same,growth inhibition,[2]; at 100.0 µM,54%
same,growth inhibition,[3]; at 1.2 µM,6%
same,growth inhibition,[3]; at 3.7 µM,0%
same,growth inhibition,[3]; at 11.0 µM,14%
same,growth inhibition,[3]; at 33.0 µM,31%
same,growth inhibition,[3]; at 100.0 µM,14%
same,growth inhibition,[4]; at 1.2 µM,-4%
same,growth inhibition,[4]; at 3.7 µM,10%
same,growth inhibition,[4]; at 11.0 µM,53%
same,growth inhibition,[4]; at 33.0 µM,64%
same,growth inhibition,[4]; at 100.0 µM,65%
same,growth inhibition,[5]; at 1.2 µM,-6%
same,growth inhibition,[5]; at 3.7 µM,-9%
same,growth inhibition,[5]; [17],15%
same,growth inhibition,[5]; at 11.0 µM,-4%
same,growth inhibition,[5]; at 33.0 µM,27%
same,growth inhibition,[5]; [18],91% (active)
same,growth inhibition,[5]; at 50.0 µM,84.6% (active)
same,growth inhibition,[5]; at 100.0 µM,55%
same,growth inhibition,[6]; at 1.2 µM,-23%
same,growth inhibition,[6]; at 3.7 µM,-12%
same,growth inhibition,[6]; [17],-10%
same,growth inhibition,[6]; at 11.0 µM,21%
same,growth inhibition,[6]; at 33.0 µM,53%
same,growth inhibition,[6]; [18],20%
same,growth inhibition,[6]; at 50.0 µM,91.3% (active)
same,growth inhibition,[6]; at 100.0 µM,65%
same,growth inhibition,[7]; at 1.2 µM,-13%
same,growth inhibition,[7]; at 3.7 µM,-16%
same,growth inhibition,[7]; at 11.0 µM,1%
same,growth inhibition,[7]; at 33.0 µM,22%
same,growth inhibition,[7]; at 100.0 µM,50%
same,growth inhibition,[8]; [17],25%
same,growth inhibition,[8]; [18],83% (active)
same,growth inhibition,[8]; at 50.0 µM,91.4% (active)
same,growth inhibition,[9]; at 1.2 µM,5%
same,growth inhibition,[9]; at 3.7 µM,-1%
same,growth inhibition,[9]; at 11.0 µM,11%
same,growth inhibition,[9]; at 33.0 µM,30%
same,growth inhibition,[9]; at 100.0 µM,23%
same,growth inhibition,[10]; [17],13%
same,growth inhibition,[10]; [18],73% (active)
same,growth inhibition,[10]; at 50.0 µM,90.9% (active)
same,growth inhibition,[11]; at 1.2 µM,-4%
same,growth inhibition,[11]; at 3.7 µM,11%
same,growth inhibition,[11]; [17],-6%
same,growth inhibition,[11]; at 11.0 µM,23%
same,growth inhibition,[11]; at 33.0 µM,79% (active)
same,growth inhibition,[11]; [18],75% (active)
same,growth inhibition,[11]; at 50.0 µM,90.5% (active)
same,growth inhibition,[11]; at 100.0 µM,81% (active)
same,growth inhibition,[12]; at 1.2 µM,-31%
same,growth inhibition,[12]; at 3.7 µM,-25%
same,growth inhibition,[12]; at 11.0 µM,21%
same,growth inhibition,[12]; at 33.0 µM,44%
same,growth inhibition,[12]; at 100.0 µM,48%
same,growth inhibition,[13]; at 1.2 µM,-3%
same,growth inhibition,[13]; at 3.7 µM,28%
same,growth inhibition,[13]; at 11.0 µM,52%
same,growth inhibition,[13]; at 33.0 µM,70% (active)
same,growth inhibition,[13]; at 100.0 µM,60%
same,growth inhibition,[14]; at 1.2 µM,-6%
same,growth inhibition,[14]; at 3.7 µM,4%
same,growth inhibition,[14]; at 11.0 µM,41%
same,growth inhibition,[14]; at 33.0 µM,64%
same,growth inhibition,[14]; at 100.0 µM,72% (active)
same,growth inhibition,[15]; [17],8%
same,growth inhibition,[15]; [18],94% (active)
same,growth inhibition,[15]; at 50.0 µM,87.8% (active)
same,growth inhibition,[16]; at 1.2 µM,-31%
same,growth inhibition,[16]; at 3.7 µM,-36%
same,growth inhibition,[16]; at 11.0 µM,17%
same,growth inhibition,[16]; at 33.0 µM,64%
same,growth inhibition,[16]; at 100.0 µM,74% (active)
